# System: ITK
# Details: Compound Concentration (nM):1000
# 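Further: KINOMEscan scanMAX binding as percent activity remaining versus control; lower means stronger binding.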
row,SMILES,Percent Control
1,COc1cc(/C=N/Nc2ncnc3[nH]ncc23)ccc1O [GW578748X],100%
2,COc1ccc2cc(-c3c(-c4ccncc4)nc(-c4ccc(S(C)(=O)=O)cc4C)n3C)ccc2c1 [SB-633825],60%
3,COc1ccc(COc2ccc(Cc3cnc(N)nc3N)cc2OC)cc1 [GW632580X],89%
4,COc1cccc(-n2ncc3c(N/N=C/c4ccncc4)ncnc32)c1 [GW784752X],100%
5,CN(C)c1cc2c(Nc3ccc4c(cnn4Cc4ccccc4)c3)ncnc2cn1 [GW282974X],87%
6,Cc1cc(O)cc(C)c1/C=C/c1cncc(C(N)=O)c1 [GW435821X],94%
7,NS(=O)(=O)c1ccc(N/N=C2\C(=O)Nc3ccc(-c4cnco4)cc32)cc1 [GW276655],93%
8,O=C(Nc1n[nH]c2nc(-c3ccc(O)cc3)c(Br)cc12)C1CC1 [SB-725317],100%
9,NS(=O)(=O)c1ccc(Nc2ncc(-c3ccccc3)o2)cc1 [GW572399X],90%
10,Cl.O=C(O[C@H]1CN[C@H](C#Cc2cc3ncnc(Nc4ccc5c(cnn5Cc5ccccc5)c4)c3s2)C1)N1CCOCC1 [GSK200398A],100%
11,COc1ccccc1-c1cc(/C=C2\C(=O)Nc3ncc(Br)cc32)cc(Br)c1O [GW442130X],100%
12,CC1=C(C(=O)Nc2ccc3[nH]ncc3c2)C(c2ccc(Cl)c(Cl)c2)CC(=O)N1 (stereo not shown) [GSK299115A],74%
13,COc1cc2ncnc(Nc3ccc4c(cnn4Cc4ccccc4)c3)c2cc1OC.Cl [GW282449A],100%
14,O=C1Nc2ccc(C(=O)c3ccco3)cc2C1=Cc1cc(Cl)c(O)c(Cl)c1 [GW406108X],100%
15,CC(C)COC(=O)c1ccc2c(c1)/C(=C/Nc1ccc(S(N)(=O)=O)cc1)C(=O)N2 [GW416981X],100%
16,Cl.O=S1CCN(Cc2ccc(-c3ccc4ncnc(Nc5ccc(OCc6ccccc6)c(F)c5)c4c3)o2)CC1 [GW576924A],100%
17,CCn1c(-c2nonc2N)nc2c(C#CC(C)(C)O)nc(OCCNC)cc21.Cl [GSK949675],100%
18,COc1cc(C=NNc2ncnc3c2cnn3-c2ccccc2)ccc1O [GW513184X],100%
19,Cl.O=C(Nc1ccc(Oc2ccc3[nH]c(NC(=O)c4ccccc4)nc3c2)cc1)Nc1cc(C(F)(F)F)ccc1F [GW709042A],100%
20,Nc1ncnc2occ(-c3ccc(NC(=O)Nc4cc(C(F)(F)F)ccc4F)cc3)c12 [GW770249X],100%
21,NS(=O)(=O)c1ccc(N/N=C2\C(=O)Nc3ccc(C(=O)NCc4ccncc4)cc32)cc1 [GW300657X],99%
22,C/C(Nc1ccc(S(N)(=O)=O)cc1)=C1/C(=O)Nc2ccccc21 [GW335962X],100%
23,C[C@@H](Oc1cc(-n2cnc3ccc(OC4CCN(C)CC4)cc32)sc1C(N)=O)c1ccccc1Cl [GSK579289A],77%
24,COc1ccc2[nH]c3c4[nH]c5ccc(OC)cc5c4c4c(c3c2c1)C(=O)NC4=O [GW296115X],89%
25,CN1CCN(C(=O)c2ccc(NC(=O)Nc3ccc(N(C)c4ccnc(Nc5ccc(CS(C)(=O)=O)cc5)n4)cc3)cc2)CC1.Cl [GW830263A],98%
26,CCc1ccc(Oc2nccc(-c3c(-c4ccc(F)cc4)ncn3C3CCNCC3)n2)cc1 [SB-242719],100%
27,NS(=O)(=O)c1ccc(N/N=C2\C(=O)Nc3ccc(Cl)cc32)cc1 [GW280670X],100%

# System: JAK1(JH1domain-catalytic)
# Details: Compound Concentration (nM):1000
row,SMILES,Percent Control
1,COc1ccc2c(-c3ccnc(Nc4cccc(OC(F)(F)F)c4)n3)cnn2n1 [GW810372X],100%
2,CCS(=O)(=O)c1ccc(OC)c(Nc2ncc(-c3cccc(OC)c3)o2)c1 [GW580509X],100%
3,CC1=C(C(=O)Nc2ccc3[nH]ncc3c2)C(c2ccc3ccccc3c2)CC(=O)N1 (stereo not shown) [GSK270822A],82%
4,COc1cccc(-c2c[nH]c3c(N/N=C/c4ccncc4)ncnc23)c1 [GW814408X],75%
5,Cl.O=C(Nc1ccc(Oc2ccc3[nH]c(NC(=O)c4ccco4)nc3c2)cc1)Nc1cc(C(F)(F)F)ccc1F [GW683134A],100%
6,COC(=O)Nc1nc2ccc(Oc3ccc(NC(=O)Nc4cc(C(F)(F)F)ccc4F)cc3)cc2s1.Cl [GW693917A],71%
7,COc1cc(N2CCN(C(C)C)CC2)ccc1Nc1nc(Nc2ccc(F)cc2C(=O)NC[C@@H](O)CO)c2cc[nH]c2n1 [GSK1392956A],94%
8,COc1cc2ncn(-c3cc(O[C@H](C)c4ccccc4Cl)c(C(N)=O)s3)c2cc1OC [GSK237701A],100%
9,Cl.c1ccc(Cc2nc3ccc(Nc4ncnc5ccccc45)cc3[nH]2)cc1 [GR269666A],100%
10,COc1cc(C)c(N(C)C(=O)CN(C)C)cc1Nc1nc(Nc2cccc(F)c2C(N)=O)c2cc[nH]c2n1 [GSK2219385],88%
11,NS(=O)(=O)c1ccc(N/N=C2\C(=O)Nc3ccc(C(=O)NCCc4c[nH]cn4)cc32)cc1 [GW300660X],100%
12,CCS(=O)(=O)c1ccc(OC)c(Nc2ncc(-c3cccc(F)c3)o2)c1 [GW621970X],100%
13,CN(C)CCNC(=O)Nc1ccc(N(C)c2ccnc(Nc3ccc(CS(C)(=O)=O)cc3)n2)cc1.Cl [GW830900A],100%
14,COc1cc(/C=N/Nc2ncnc3[nH]ncc23)ccc1O [GW578748X],100%
15,COc1ccc2cc(-c3c(-c4ccncc4)nc(-c4ccc(S(C)(=O)=O)cc4C)n3C)ccc2c1 [SB-633825],100%
16,COc1ccc(COc2ccc(Cc3cnc(N)nc3N)cc2OC)cc1 [GW632580X],100%
17,COc1cccc(-n2ncc3c(N/N=C/c4ccncc4)ncnc32)c1 [GW784752X],100%
18,CN(C)c1cc2c(Nc3ccc4c(cnn4Cc4ccccc4)c3)ncnc2cn1 [GW282974X],100%
19,Cc1cc(O)cc(C)c1/C=C/c1cncc(C(N)=O)c1 [GW435821X],100%
20,NS(=O)(=O)c1ccc(N/N=C2\C(=O)Nc3ccc(-c4cnco4)cc32)cc1 [GW276655],100%

row,SMILES,Percent Control
1,O=C(Nc1n[nH]c2nc(-c3ccc(O)cc3)c(Br)cc12)C1CC1 [SB-725317],60%
2,NS(=O)(=O)c1ccc(Nc2ncc(-c3ccccc3)o2)cc1 [GW572399X],100%
3,Cl.O=C(O[C@H]1CN[C@H](C#Cc2cc3ncnc(Nc4ccc5c(cnn5Cc5ccccc5)c4)c3s2)C1)N1CCOCC1 [GSK200398A],96%
4,COc1ccccc1-c1cc(/C=C2\C(=O)Nc3ncc(Br)cc32)cc(Br)c1O [GW442130X],100%
5,CC1=C(C(=O)Nc2ccc3[nH]ncc3c2)C(c2ccc(Cl)c(Cl)c2)CC(=O)N1 (stereo not shown) [GSK299115A],41%
6,COc1cc2ncnc(Nc3ccc4c(cnn4Cc4ccccc4)c3)c2cc1OC.Cl [GW282449A],100%
7,O=C1Nc2ccc(C(=O)c3ccco3)cc2C1=Cc1cc(Cl)c(O)c(Cl)c1 [GW406108X],100%
8,CC(C)COC(=O)c1ccc2c(c1)/C(=C/Nc1ccc(S(N)(=O)=O)cc1)C(=O)N2 [GW416981X],100%
9,Cl.O=S1CCN(Cc2ccc(-c3ccc4ncnc(Nc5ccc(OCc6ccccc6)c(F)c5)c4c3)o2)CC1 [GW576924A],100%
10,CCn1c(-c2nonc2N)nc2c(C#CC(C)(C)O)nc(OCCNC)cc21.Cl [GSK949675],100%
11,COc1cc(C=NNc2ncnc3c2cnn3-c2ccccc2)ccc1O [GW513184X],100%
12,Cl.O=C(Nc1ccc(Oc2ccc3[nH]c(NC(=O)c4ccccc4)nc3c2)cc1)Nc1cc(C(F)(F)F)ccc1F [GW709042A],99%
13,Nc1ncnc2occ(-c3ccc(NC(=O)Nc4cc(C(F)(F)F)ccc4F)cc3)c12 [GW770249X],79%
14,NS(=O)(=O)c1ccc(N/N=C2\C(=O)Nc3ccc(C(=O)NCc4ccncc4)cc32)cc1 [GW300657X],88%
15,C/C(Nc1ccc(S(N)(=O)=O)cc1)=C1/C(=O)Nc2ccccc21 [GW335962X],100%
16,C[C@@H](Oc1cc(-n2cnc3ccc(OC4CCN(C)CC4)cc32)sc1C(N)=O)c1ccccc1Cl [GSK579289A],100%
17,COc1ccc2[nH]c3c4[nH]c5ccc(OC)cc5c4c4c(c3c2c1)C(=O)NC4=O [GW296115X],100%
18,CN1CCN(C(=O)c2ccc(NC(=O)Nc3ccc(N(C)c4ccnc(Nc5ccc(CS(C)(=O)=O)cc5)n4)cc3)cc2)CC1.Cl [GW830263A],76%
19,CCc1ccc(Oc2nccc(-c3c(-c4ccc(F)cc4)ncn3C3CCNCC3)n2)cc1 [SB-242719],95%
20,NS(=O)(=O)c1ccc(N/N=C2\C(=O)Nc3ccc(Cl)cc32)cc1 [GW280670X],100%
